Results filed as inconclusive are left out. Active and inactive are the calls of the source. Unless noted, calls come from the whole dose curve; as a rule, active = well fitted curve in the direction sought with a large enough effect in the repeat runs; inconclusive = weak or mixed curves; inactive = no such curve, though single readings can be large; an effect the other way counts as inactive or inconclusive.
Columns and labels:
[1] = qHTS assay to identify small molecule agonists of the NFkB signaling pathway - cell viability counter screen (AID 1159515; calls by dose curve; note: series mostly up to about 61 µM; nearly all actives have a fitted effect of over 55% in size)
Procedure, shortened: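 Tox21 library compounds were tested for cytotoxicity against NFkB-bla ME-180 cells during a 5 hr exposure at 37 C. CellTiter-Glo luminescence served as the viability read-out.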

[2] = qHTS assay to identify small molecule agonists of the endoplasmic reticulum stress response signaling pathway (AID 1159516; active = well fitted activation curve with a large enough effect in the signal ratio in the repeat runs, not every such curve was filed as active; the % refers to the signal ratio)
Procedure, shortened: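 Fluorescence at 460 and 530 nm (405 nm excitation) reports beta-lactamase from an ER stress response element in HeLa cells treated 5 hr at 37 C.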

[3] = qHTS assay to identify small molecule agonists of the endoplasmic reticulum stress response signaling pathway - cell viability counter screen (AID 1159517; calls by dose curve; note: series mostly up to about 61 µM; nearly all actives have a fitted effect of over 50% in size)
Procedure, shortened: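 ESRE-bla HeLa cells (1,500/well) were plated overnight at 37 C and exposed to compounds for 5 hr. After the 2 hr beta-lactamase substrate read, CellTiter-Glo went into the same wells, and luminescence was read after 30 min at room temperature.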

[4] = qHTS assay to identify small molecule antagonists of the retinoid-related orphan receptor gamma (ROR-gamma) signaling pathway - cell viability counter screen (AID 1159520); note: nearly all actives have a fitted effect of over 50% in size
Procedure, shortened: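 Cytotoxicity was read from cellular ATP (CellTiter-Glo luminescence) after 16 hr at 37 C with 1 uM doxycycline induction. The inducer was added 2 hr after compound transfer to Tet-on ROR gamma CHO cells.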

[5] = qHTS assay to identify small molecule agonists of the AP-1 signaling pathway - cell viability counter screen (AID 1159525; calls by dose curve; note: nearly all actives have a fitted effect of over 55% in size)
Procedure, shortened: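 Intracellular ATP by Cell Titer Glo luminescence (30 min, RT) in the same ME-180 AP-1-bla wells after the 5 h compound exposure at 37 °C. Normalised to tetra n-octyl ammonium bromide and DMSO controls.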

[6] = qHTS assay to identify small molecule agonists of the AP-1 signaling pathway (AID 1159526; calls by dose curve)
[7] = molecular target: Retinoic acid receptor RXR-alpha (Homo sapiens) (UniProt P19793); assay: qHTS assay to identify small molecule agonists of the RXR signaling pathway (AID 1159527; calls by dose curve; note: nearly all actives have a fitted effect of over 35% in size)
Procedure, shortened: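 Agonist-mode beta-lactamase reporter assay: HEK 293T RXR-alpha-UAS-bla cells treated 16 hr at 37 C with compounds, 9-cis retinoic acid as positive control. LiveBLAzer FRET substrate, 405 nm excitation, 460/530 nm emission.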

[8] = qHTS assay to identify small molecule agonists of the RXR signaling pathway - cell viability counter screen (AID 1159529); note: series mostly up to about 77 µM; nearly all actives have a fitted effect of over 50% in size
Procedure, shortened: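 CellTiter-Glo luminescence gave viability in the wells also read for beta-lactamase. Cells (RXR-alpha-UAS-bla HEK 293T, 2% charcoal-stripped FBS medium) had 5 hr plating, then 16 hr compound exposure at 37 C; tetraoctyl ammonium bromide served as positive control.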

[9] = qHTS assay to identify small molecule antagonists of the retinoid acid receptor (RAR) signaling pathway - cell viability counter screen (AID 1159551); note: nearly all actives have a fitted effect of over 35% in size
Procedure, shortened: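 In this counter screen, the RARE-luciferase line C3RL4 was exposed for 6 h at 37 C and 5% CO2 to compounds with retinol at 1 uM final. Cellular ATP, read by luminescence, served as the viability measure.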

[10] = qHTS assay to identify small molecule antagonists of the estrogen related receptor (ERR) signaling pathway from Tox21 library - cell viability counter screen (AID 1224834); note: nearly all actives have a fitted effect of over 30% in size; note: potency is the fitted concentration of half-maximal effect
Procedure, shortened: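 Counter screen run in ERR cells (2,000 cells/well): cells pre-incubated 6 h, then treated with compounds for 17.5 h at 37 C. Fluorescence was read 30 min after CellTiter-Fluor addition.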

[11] = qHTS assay to identify small molecule antagonists of the vitamin D receptor (VDR) signaling pathway - cell viability counter screen (AID 743225); note: nearly all actives have a fitted effect of over 50% in size
Procedure, shortened: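 Cytotoxicity counter screen read by CellTiter-Glo luminescence (30 min, room temperature) in the same wells as the VDR-bla antagonist readout. HEK 293T VDR-UAS-bla cells had 16 h at 37C with compound and 3 nM (final) 1-alpha,25-dihydroxyvitamin D3, then 2 h with FRET substrate.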

[12] = qHTS assay to identify small molecule antagonists of the retinoic acid receptor (RAR) signaling pathway (AID 1159552; note: nearly all actives have a fitted effect of over 50% in size)
Procedure, shortened: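 Luminescent RARE reporter read-out in C3RL4 cells: 6 hr co-treatment at 37 C of test compounds with retinol at 1 uM final. Cells plated overnight beforehand; luciferase reagent incubated 30 min at room temperature before reading.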

[13] = qHTS assay to identify small molecule agonists of the retinoic acid receptor (RAR) signaling pathway (AID 1159553)
Procedure, shortened: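 In this cell-based screen, 1,000 C3RL4 cells per well were cultured overnight, dosed with test chemicals in DMSO for 6 hr, and assessed for RARE luciferase luminescence.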

[14] = qHTS assay to identify small molecule antagonists of the estrogen related receptor (ERR) signaling pathway (AID 1224819)
Procedure, shortened: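 Seed ERR cells 2,000/well; rest 6 h at 37 C/5% CO2; pin compounds in DMSO; incubate 18 h at 37 C; add One-Glo; wait 30 min at room temperature; measure luminescence.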

[15] = qHTS assay to identify small molecule agonists of the estrogen related receptor (ERR) signaling pathway (AID 1224820)
Procedure, shortened: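 An ERR cell line provided by NTP was seeded at 2,000 cells per well and allowed to settle for 6 h before compounds in DMSO were added. After 18 h at 37 C, luciferase activity was measured by One-Glo luminescence.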

[16] = test system: estrogen-related receptor alpha (ERRalpha) with PGC-1alpha coactivator, human; assay: qHTS assay to identify small molecule antagonists of the estrogen related receptor signaling pathway with the pleiotropic PPARgamma coactivator (PGC) (AID 1224821; calls by dose curve)
Procedure, shortened: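 A PGC/ERR cell line supplied by NTP is seeded, allowed 6 h at 37 C, and treated with test compounds in DMSO for 18 h. Signal is then measured as luciferase luminescence using One-Glo.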

[17] = qHTS assay to identify small molecule agonists of the estrogen related receptor signaling pathway with the pleiotropic PPARgamma coactivator (PGC) (AID 1224823)
Procedure, shortened: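 Compounds dissolved in DMSO are added by pin tool to PGC/ERR cells that have settled for 6 h, and incubation continues 18 h at 37 C. Reporter output is measured as One-Glo luminescence.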

Measured: Potency

Sequence of Retinoic acid receptor RXR-alpha (Homo sapiens) (P19793 whole entry, looked up): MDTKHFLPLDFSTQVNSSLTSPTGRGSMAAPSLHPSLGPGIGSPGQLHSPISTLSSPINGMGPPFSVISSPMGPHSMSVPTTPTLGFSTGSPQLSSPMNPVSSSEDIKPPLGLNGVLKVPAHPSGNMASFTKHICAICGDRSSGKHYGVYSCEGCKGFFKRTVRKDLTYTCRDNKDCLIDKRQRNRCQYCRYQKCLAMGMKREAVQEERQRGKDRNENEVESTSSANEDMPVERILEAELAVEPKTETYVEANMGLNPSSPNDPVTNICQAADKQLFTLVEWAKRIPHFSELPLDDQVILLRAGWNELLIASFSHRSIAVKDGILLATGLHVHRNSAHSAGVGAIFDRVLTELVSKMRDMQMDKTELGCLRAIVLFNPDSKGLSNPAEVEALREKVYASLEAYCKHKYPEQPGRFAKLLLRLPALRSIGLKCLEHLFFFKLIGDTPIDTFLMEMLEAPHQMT

O=C(O)c1ccco1
not listed: [11] | [12] | [13] | [14] | [15] | [16] | [17]
inactive: all other assays above

CCn1cc(C(=O)O)c(=O)c2cnc(N3CCNCC3)nc21
not listed: [13] | [14] | [15] | [16] | [17]
inactive: all other assays above

Nc1cccc(S(=O)(=O)c2cccc(N)c2)c1
not listed: [12] | [13] | [14] | [15] | [16] | [17]
inactive: all other assays above

C[C@@H]1C[C@H]2[C@@H]3CCC4=CC(=O)C=C[C@]4(C)[C@@]3(F)[C@@H](O)C[C@]2(C)[C@@]1(O)C(=O)COC(=O)c1ccncc1
not listed: [13] | [14] | [15] | [16] | [17]
inactive: all other assays above

CC/C=C\CCOC(=O)CC
not listed: [12] | [13] | [14] | [15] | [16] | [17]
inactive: all other assays above

Cc1ncc(CO)c(C=O)c1O
not listed: [13] | [14] | [15] | [16] | [17]
inactive: all other assays above

CC(C)(C)Cl
not listed: [9] | [14] | [15] | [16] | [17]
inactive: all other assays above

OCCN1CCN(CCCN2c3ccccc3C=Cc3ccccc32)CC1
not listed: [8] | [10] | [13] | [14] | [15] | [16] | [17]
inactive: all other assays above

CC(CC=O)c1ccccc1 (configuration not stated)
not listed: [7] | [13] | [14] | [15] | [16] | [17]
inactive: all other assays above

CCO[Si](CCCCl)(OCC)OCC
not listed: [8] | [14] | [15] | [16] | [17]
inactive: all other assays above

COc1ccc2cccc(CCNC(C)=O)c2c1
not listed: [7] | [14] | [15] | [16] | [17]
inactive: all other assays above

CCOC(=O)C(=O)CCc1ccccc1
not listed: [9] | [13] | [14] | [15] | [16] | [17]
inactive: all other assays above

CC1OC(=O)C(C)OC1=O (configuration not stated)
not listed: [9] | [14] | [15] | [16] | [17]
inactive: all other assays above

CCCC(=O)Nc1ccc(O)c(C(C)=O)c1
not listed: [9] | [12] | [13] | [14] | [15] | [16] | [17]
inactive: all other assays above

C/C=C/C=C/CO
not listed: [9] | [12] | [13] | [14] | [15] | [16] | [17]
inactive: all other assays above

C[N+]1(CC2COC(c3ccccc3)(C3CCCCC3)O2)CCCCC1 (configuration not stated)
not listed: [8] | [12] | [13] | [14] | [15] | [16] | [17]
inactive: all other assays above

O=C(NCC1CN(c2ccc(N3CCOCC3=O)cc2)C(=O)O1)c1ccc(Cl)s1 (configuration not stated)
not listed: [8] | [14] | [15] | [16] | [17]
inactive: all other assays above

O=C(O)c1ccc(-n2nc(-c3ccccc3O)nc2-c2ccccc2O)cc1
active: [10] 23.7 µM
not listed: [7] | [13] | [14] | [15] | [16] | [17]
inactive: all other assays above

CC(C)C[C@H]1C(=O)N2CCC[C@H]2[C@]2(O)O[C@](NC(=O)[C@@H]3C=C4c5cccc6[nH]c(Br)c(c56)C[C@H]4N(C)C3)(C(C)C)C(=O)N12
active: [14] 16.8 µM | [16] 16.2 µM | [10] 18.4 µM
not listed: [7] | [12]
inactive: all other assays above

O=[N+]([O-])c1cccc(S(=O)(=O)O)c1
inactive: [11] | [1] | [2] | [3] | [4] | [5] | [6] | [7] | [13]
active: [10] 43.9 µM

O=S(=O)(Oc1ccc(Cl)cc1)c1ccccc1
not listed: [7] | [13] | [14] | [15] | [16] | [17]
inactive: all other assays above

Reference: PubChem BioAssay (Tox21)
